Experimental data reported in PubChem BioAssay (NCI).
The panel holds about 83,000 compounds, 20% with a hit somewhere; the sample as a whole holds those more often.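 Plates (96-well) were seeded with cells, treated with compound at one concentration, and incubated for 48 hours before percent growth was determined.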 Activity calls are given as the source filed them. The calls were made as follows: active = growth percent below 10; inactive = the rest.

How the values were obtained:
Experiment in all cases: NCI-60 one-dose screen, 48 h (100 = growth as untreated, 0 = no growth, -100 = all killed)
Conditions in all cases: 10 µM unless noted
[1] = tested on: NCI-H23 lung
[2] = tested on: NCI-H226 lung
[3] = tested on: NCI-H322M lung
[4] = tested on: HOP-62 NSCLC
[5] = tested on: NCI-H460 lung
[6] = tested on: HOP-92 NSCLC
[7] = tested on: NCI-H522 lung
[8] = tested on: A549/ATCC NSCLC
[9] = tested on: COLO 205 colon
[10] = tested on: 786-0 renal

Measured: growth

O=C(Cn1c[n+](CC(=O)c2ccc([N+](=O)[O-])cc2)c2ccccc21)Nc1cccc2cccnc12
inactive: [1] 50.9% | [2] 80.7% | [3] 96% | [4] 95.5% | [5] 77.7% | [6] 28% | [7] 47.1% | [8] 14.3% | [9] 23.9%

CCN(CC)CCOc1ccc(NC(=O)C(C(C)C)N2C(=O)/C(=C/c3ccc(Br)cc3)SC2=S)cc1 (stereo unspecified)
inactive: [1] 94.6% | [2] 90% | [3] 99.8% | [4] 104% | [5] 16.2% | [6] 78.8% | [7] 96.3% | [8] 16.6% | [9] 92.1%

NC1[C@H](c2c[nH]c3ccccc23)c2c([nH]c3ccccc23)[C@H]1c1c[nH]c2ccccc12 (stereo partly specified)
inactive: [1] 85.7% | [2] 92.1% | [3] 91.6% | [4] 90.1% | [5] 97.1% | [6] 84.2% | [7] 88.5% | [8] 90.6% | [10] 96.4% | [9] 110%

O=C(NO)c1ccc(-n2nc(-c3ccccc3)c3ccccc32)cc1
inactive: [1] 49.9% | [2] 56.4% | [3] 46.9% | [4] 29.7% | [5] 26.6% | [6] 62.9% | [8] 41.7% | [9] 49%
active: [7] 6.17%

N#C/C(=C\c1ccc(C(F)(F)F)cc1)c1cc2ccccc2[nH]1
inactive: [1] 98.1% | [2] 101% | [3] 100% | [4] 99.8% | [5] 97.7% | [6] 119% | [7] 84.5% | [8] 100% | [9] 113%

CCOC(=O)c1nc2c3ccccc3ccn2c1C(=O)OCC
inactive: [1] 96.9% | [2] 97.2% | [3] 95.1% | [4] 102% | [5] 118% | [6] 103% | [7] 88.3% | [8] 103% | [9] 109%

Cn1ccc2c1CC1CN(Cc3ccco3)C(=O)C1C2C(=O)O (stereo unspecified)
inactive: [1] 94.3% | [2] 103% | [3] 99.3% | [4] 96.8% | [5] 102% | [6] 99.4% | [7] 92.3% | [8] 98% | [9] 117%

O=C(C[n+]1cccc2ccccc21)c1ccc(O)c(O)c1
inactive: [1] 78.5% | [2] 62.1% | [3] 93.5% | [4] 102% | [5] 92.6% | [6] 73.2% | [7] 20.9% | [8] 84.4% | [9] 56.4%

N#C/C(=C\c1ccc([N+](=O)[O-])s1)c1nc2cc(Cl)ccc2s1
active: [1] 2.73% | [2] -74.1% | [5] 6.38% | [6] -37.8% | [7] -35.9% | [9] -26.6%
inactive: [3] 99.3% | [4] 12.6% | [8] 25.1%

Oc1c(Cl)cc(Cl)c(Cl)c1CNCCNCc1c(O)c(Cl)cc(Cl)c1Cl
inactive: [1] 24.7% | [2] 56.2% | [3] 21.8% | [4] 25% | [5] 13% | [6] 27.8% | [7] 14.9% | [8] 13.4% | [9] 13.3%

COc1cc2nc(-c3ccc(Cl)cc3)cc(OCCCN3CCCC3)c2cc1OC
inactive: [1] 62.8% | [3] 58.5% | [4] 45.3% | [5] 25.2% | [6] 25% | [7] 38.1% | [8] 41.5% | [10] 67.4% | [9] 21.5%
active: [2] -13.5%

[O-][n+]1c(Cl)cc(Cl)c2ccccc21
inactive: [1] 102% | [2] 104% | [3] 115% | [4] 103% | [5] 108% | [6] 89.4% | [7] 104% | [8] 91.9% | [9] 107%

CCOC(=O)c1cc(C(=O)c2ccc(OC)c(OC)c2)n2ccc(/C=C/c3cc[n+](CC(=O)c4ccc(OC)c(OC)c4)cc3)cc12
inactive: [1] 93.5% | [2] 99.2% | [3] 99% | [4] 101% | [5] 98.6% | [6] 110% | [7] 85.5% | [8] 95.9% | [9] 114%

COc1cc(C2C3=C(COC3=O)N(CCO)c3cc4c(cc32)CCC4)cc(OC)c1OC (stereo unspecified)
inactive: [3] 39.8% | [6] 78.2% | [8] 28.9%
active: [1] -26.2% | [2] 2.98% | [4] 7.11% | [5] -44.8% | [7] -26.7% | [10] -4.65% | [9] -98.8%

CC(=O)Nc1cccc(-c2ccc3c(c2)NC(=O)/C3=C\c2ccc[nH]2)c1
inactive: [1] 27.8% | [2] 52.7% | [3] 40.9% | [4] 55.3% | [5] 21.6% | [7] 16.6% | [8] 40.4% | [10] 59% | [9] 38.8%

COC(=O)C1=C(C(=O)ON)C2C=CC1(C(Cc1ccccc1)Nc1ccccc1)O2 (stereo unspecified)
active: [7] -77.4% | [9] -72%
inactive: [1] 89.4% | [2] 107% | [3] 93.3% | [4] 105% | [5] 103% | [8] 96.1% | [10] 93%

COc1ccc(CC(C)=C(c2ccc(OCCN3CCCCCC3)cc2)c2ccc(OCCN3CCCCCC3)cc2)cc1
active: [1] -87.9% | [2] -74.4% | [3] -99.3% | [4] -77.4% | [5] -95% | [7] -82.4% | [8] -86% | [10] -72.1% | [9] -67.5%

Cc1nnc2c(Cc3ccccc3)nc3ccccc3n12
inactive: [1] 91.3% | [2] 84.9% | [3] 100% | [4] 108% | [5] 100% | [7] 107% | [8] 97.9% | [10] 98.6% | [9] 113%

COc1cc(/C(C)=C(\c2ccc(Cl)cc2)c2ccc(OCCN3CCCC3)cc2)ccc1F
active: [5] 6.04%
inactive: [1] 67.4% | [2] 87.8% | [3] 71% | [4] 87.2% | [7] 80% | [8] 57.1% | [10] 71.4% | [9] 16.3%

O=S(=O)(NCCCNc1nccc(-c2c(-c3cccc(F)c3)nc3sccn23)n1)c1cccc(F)c1
inactive: [1] 38.8% | [2] 23.2% | [3] 79.9% | [4] 61.3% | [5] 58.3% | [7] 21.9% | [8] 49.3% | [10] 66.3% | [9] 23.4%

O=C(/C(=C\c1ccc([N+](=O)[O-])cc1)S(=O)Cc1ccc(F)cc1)c1ccc(F)cc1 (stereo unspecified)
inactive: [1] 46.7% | [2] 77.9% | [3] 79.9% | [4] 38.1% | [5] 30.9% | [8] 79.9%
active: [7] -22.1% | [10] -43.9% | [9] 8.65%

CCCNC(=O)Oc1ccc(/C(=C(\C)c2ccccc2)c2ccc(OCCCN(C)C)cc2)cc1
inactive: [1] 75.6% | [2] 102% | [3] 81.2% | [4] 78.3% | [5] 75.1% | [7] 79.6% | [8] 70% | [10] 58.6% | [9] 52.8%

CC(C)N1C(=O)/C(=C2\SC(=S)N(C(C)C)C2=O)SC1=S
inactive: [1] 94% | [2] 101% | [3] 94% | [4] 95.5% | [5] 101% | [7] 90.6% | [8] 93.8% | [9] 110%

COc1cc2c(c(O)c1Br)C(=O)c1c(O)cc(C[C@H](C)O)cc1[C@H]2[C@H]1c2cc(C[C@H](C)O)cc(O)c2C(=O)c2c1cc(OC)c(Br)c2O
active: [1] 6.19% | [5] 0.308% | [7] 2.22% | [9] -35.3%
inactive: [2] 14.3% | [3] 17.2% | [4] 16.5% | [8] 11.1% | [10] 10.4%

CCOC(=O)Nc1ccc(-c2ccc3c(c2)NC(=O)/C3=C\c2ccc[nH]2)cc1
inactive: [2] 68% | [3] 63.1% | [4] 91.9% | [5] 37.1% | [6] 102% | [7] 97.8% | [8] 103% | [10] 108%

CC1(C)CC[C@]2(C(=O)O)CC[C@]3(C)C(=CC[C@@H]4[C@@]5(C)Cc6c([nH]c7ccccc67)C(C)(C)[C@@H]5CC[C@]43C)[C@@H]2C1
inactive: [1] 32.8% | [2] 48.9% | [3] 27.3% | [4] 28.2% | [5] 16.7% | [7] 31.5% | [8] 17.8% | [10] 37.7%
active: [9] -15.5%

O=C(Nc1ccccc1)Nc1ccc2cc3ccc(NC(=O)Nc4ccccc4)cc3nc2c1
active: [7] -4.64% | [9] 3.12%
inactive: [1] 23.7% | [2] 91% | [3] 61.6% | [4] 46.1% | [5] 92.6% | [8] 101% | [10] 25.7%

Fc1ccc2c(-c3cncn3CCc3ccccc3)c[nH]c2c1
inactive: [1] 86.2% | [2] 75.9% | [3] 91.8% | [4] 87.4% | [5] 92.7% | [7] 82% | [8] 87% | [9] 101%

c1ccc(-c2c(-c3ccccc3)[n+](Cc3ccc4ccccc4c3)c(-c3cccc4ccccc34)n2Cc2ccc3ccccc3c2)cc1
active: [1] -38.4% | [2] -42.3% | [3] 4.47% | [4] -84.7% | [5] -80% | [7] -39.5% | [8] -45.1% | [10] -68.3% | [9] -65%
